The whole screen tested about 390,000 compounds, of which about 2,200 (0.56%) were called active. Another 3% or so got no clear call; they are omitted. Calls follow the shape of the dose curve; as a rule, active = well fitted inhibition curve with a large enough effect; inconclusive = small, poorly fitted or top-dose-only effect; inactive = no such curve, though single readings can be large or run the other way. This excerpt belongs to a sample that is enriched for actives.
biological target: Chromobox protein homolog 1 (Homo sapiens) (UniProt P83916); experiment: HTS for Inhibitors of HP1-beta Chromodomain Interactions with Methylated Histone Tails; conditions: AlphaScreen HP1-beta / biotin-H3K9me3 peptide binding; series mostly up to 114 µM; also: nearly all actives have a fitted effect of over 70% in size
Method in brief: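 AlphaScreen: HP1-beta (50 nM) preformed 30 min with biotin-H3(1-18)K9me3 peptide (50 nM) in PBS pH 7.4, 0.01% Tween-20. Compound added for 30 min at RT, then streptavidin donor/nickel chelate acceptor beads (10 ug/mL) for 30 min.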
Potency is read from the fitted curve at half-maximal effect.

Chain of Chromobox protein homolog 1 (Homo sapiens) (P83916 whole entry, looked up): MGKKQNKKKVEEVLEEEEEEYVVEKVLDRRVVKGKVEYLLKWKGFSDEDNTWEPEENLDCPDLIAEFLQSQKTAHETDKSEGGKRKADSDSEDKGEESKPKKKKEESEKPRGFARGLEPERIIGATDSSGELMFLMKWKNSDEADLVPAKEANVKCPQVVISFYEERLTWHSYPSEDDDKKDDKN

Potency, active:
Oc1cc2c(cc1O)CN(C(=S)NCCc1ccc(Cl)cc1)CCC2 50.1 µM, FC(F)(F)C1CCCN(c2nsc3ccccc23)C1 (centres undefined) 3.16 µM, COc1cc(/C=C2/SC(=S)N(Cc3ccccc3)C2=O)cc(OC)c1O 20 µM, Cc1ccc(NN=Nc2nc3c([nH]2)c(=O)n(C)c(=O)n3C)cc1 35.5 µM, COc1ccc(/C=C/C(=O)c2cc(Br)ccc(=O)c2O)cc1 50.1 µM, O=C1Nc2ccc(Br)cc2/C1=N/N=C/C1=C(N2CCOCC2)C(=C\c2ccccc2)/CC1 5.62 µM, COCCNC(=O)Nc1ccc2nc(-c3ccco3)c(-c3ccco3)nc2c1 8.91 µM, Cc1cccc(C)c1-n1c(C)cc(/C=C2\C(=O)NN(c3ccccc3)C2=O)c1C 15.8 µM, N#Cc1c(N2CCCCC2)nc(N)c2c(N)nc(SCC(=O)O)cc12 35.5 µM, COc1ccc(Br)cc1/C=N/Nc1ccc(S(=O)(=O)Nc2ccccc2C(=O)O)cc1[N+](=O)[O-] 22.4 µM, CC(C)OC(=O)c1ccc(NCc2cc(O)ccc2O)cc1Cl 39.8 µM, Cc1csc(Nc2ccc(Cl)cc2)[n+]1-c1ccc(Cl)cc1 17.8 µM, O=C(CN1CCN(c2ccc(O)cc2)CC1)Nc1ccc(-c2ccccc2)cc1 79.4 µM, COc1ccc(NC(=S)NCC2CCN(c3ccc(OC)cc3)C2)cc1 (centres undefined) 25.1 µM, C=CCn1c(=S)[nH]c2scc(-c3ccco3)c2c1=O 35.5 µM, CCOC(=O)N1CCN(C(c2cccnc2)c2ccc3cccnc3c2O)CC1 (centres undefined) 8.91 µM, Cc1cc(N=Nc2ccc3ccccc3c2)ccc1O 50.1 µM, COC(=O)C1=C(C)N(c2ccc(Br)cc2)C(=O)/C1=C\c1ccco1 44.7 µM, COc1cc2c3c(c1)/C(=C1/SC(=S)NC1=O)C(=O)N3C(C)(C)C=C2C 10 µM, Cc1ccc(C(=O)O)cc1-c1ccc(/C=C2\SC(=O)N(CC(=O)Nc3ccc4c(c3)OCO4)C2=O)o1 79.4 µM, CCOc1cccc2c1N[C@@H](c1ccc(C(=O)O)cc1)[C@H]1CC=C[C@@H]21 35.5 µM, CCOc1ccc(-n2c(N)c(C(=O)NCC3CCCO3)sc2=S)cc1 (centres undefined) 17.8 µM

Potency, inactive:
CCOc1ccccc1NC(=O)CSc1ncc(S(=O)(=O)c2ccc(C(C)(C)C)cc2)c(=O)[nH]1, NS(=O)(=O)c1ccc(NC(=O)CSc2nnc3c(n2)[nH]c2ccccc23)cc1, CCOC(=O)c1cc2c(=O)n3ccccc3nc2n(CC2CCCO2)c1=NC(=O)c1ccccc1Br (centres undefined), Cc1c(NC(=O)CCC2CCCCC2)cc(C(=O)N2CCOCC2)cc1[N+](=O)[O-], CN(Cc1ccccc1)C(=O)c1cc2c(=O)n(C)c3ccccc3c2s1, COC(=O)c1ccc2c(c1)N(CC(=O)Nc1ccc(C)c(C)c1)C(=O)c1ccccc1S2, Cc1cccc(C)c1-n1ncc(C(=O)NCCCN2CCCCC2)c1C1CCN(C(=O)OC(C)(C)C)CC1, Cc1cc2c(cc3c(SCc4cccc(Cl)c4)nnc(C)n32)o1, CCOC(=O)C1CCCN(C(=O)c2ccc(-n3ccc4ccccc43)s2)C1 (centres undefined), CC(C)C12CN3CC(C(C)C)(CN(C1)C3c1ccc(OCc3ccccc3)cc1)C2=O (centres undefined), Cc1ccc2c(c1)N(C(=O)Nc1ccc(Br)cc1F)CCO2, O=C(O)C1CC=CC2CCN(C3CCCCC3)C(=O)C21 (centres undefined), Cc1nnc(C)n1-c1ccc(C(=O)Nc2cccc(Br)c2)cc1, Cc1nc(SCC(=O)N2CCN(c3ccccc3)CC2)[nH]c(=O)c1C, COc1ccc(Cl)cc1NC(=O)CN(C)CC(=O)Nc1ccc2c(c1)OCO2, COc1ccc(S(=O)(=O)Nc2cccc3cccnc23)c(N)c1, Cc1cccc(-n2ncc(C(=O)N3CCc4ccccc4C3)c2C2CCN(C(=O)OC(C)(C)C)CC2)c1, COc1ccc(CNC(=O)CSCc2nc(-c3ccccc3F)oc2C)cc1, CCOc1ccc(NC(=O)CCc2c(C)nn(-c3ccc(N4CCCC4)nn3)c2C)cc1, Cc1ccc(F)cc1S(=O)(=O)N1CCC(c2nc3ccccc3s2)CC1, Cc1ccc(NC(=O)Cn2cnc3nc4c(cc3c2=O)CCCC4)cc1Cl, Cc1cc(F)ccc1NC(=S)NCCc1ccccc1, S=C(Nc1ccc(Cl)cc1Cl)N1CCCC1, COc1ccc2c(c1)CCc1c(C(=O)Nc3cc(C)ccc3O)noc1-2, COc1ccc(-c2nc3c4ccccc4n(CC(=O)Nc4ccc(C(C)=O)cc4)c(=O)n3n2)cc1, Cc1nn(C)cc1/C=C1\CCC/C(=C\c2cn(C)nc2C)C1=O, CCc1nnc(SCC(=O)Nc2cc(OC)ccc2OC)nc1CC, COc1ccc(Cl)cc1NC(=O)CCC(=O)c1ccc(C)cc1, COc1ccc(S(=O)(=O)NNC(=O)Nc2ccc(C)cc2)c(OC)c1, CCN(CC)S(=O)(=O)c1ccc2c(c1)N(CC(=O)NCC(C)c1ccccc1)C(=O)CO2 (centres undefined), CCCCNC(=S)N/N=C1\CCCCc2ccccc21, COc1cccc(N2CCN(c3ccc4nnc(CCC(=O)N5CCN(C)CC5)n4n3)CC2)c1, CCN(CC)CCNC(=O)Cn1ncc2c3ccccc3n(Cc3ccccc3C)c2c1=O, CCOC(=O)c1c(NC(C)=O)c2c3c(sc2n1Cc1c(C)cc(C)cc1C)CCCC3, COc1cc(/C=C/C(=O)OCC(=O)Nc2cccc(Oc3ccccc3)c2)ccc1O, COc1ccccc1CNC(=O)C(=O)NCC(c1cccs1)S(=O)(=O)c1cccs1 (centres undefined), O=C(CNS(=O)(=O)c1cccs1)N1CCN(c2ccccc2Cl)CC1, COC(=O)c1cc(NC(=O)c2cnc(SC)nc2-c2ccccc2)cc(C(=O)OC)c1, CCc1ccc(NC(=O)CN2C(=O)CCSc3ccc(S(=O)(=O)N4CCCC4)cc32)cc1, CCCn1c2ccccc2c2cnn(CC(=O)N(C)c3ccccc3CC)c(=O)c21, Cc1ccc(CNC(=O)CCc2c(C)nn(-c3ccc(N4CCCC4)nn3)c2C)cc1, Cc1cc(Nc2cc(N3CCN(C)CC3)nc(Sc3ccc(NC(=O)C4CC4)cc3)n2)n[nH]1, CCN(C(=O)Cn1cnc2sc(C)c(S(=O)(=O)N3CCN(c4ncccn4)CC3)c2c1=O)c1ccccc1F, COc1ccc(/C=C2/C(=O)OCc3cc(OC)c(OC)cc32)c(OC)c1, Cc1ccc(SCC(CC(C)C)N2CCN(CCc3ccccc3)CCC2=O)cc1 (centres undefined), COc1ccc(C2/C=C\CN(C(=O)c3ccc(C)cc3)C(Cc3ccccc3)C(=O)N2Cc2ccc(F)cc2)cc1 (centres undefined), COc1ccc(C2CC(O)(c3ccccc3)Oc3cc(C)cc(C)c32)cc1 (centres undefined), CCC(C)c1ccc2oc(-c3ccc(NC(=O)c4cc5ccccc5o4)cc3)nc2c1 (centres undefined), CCOC(=O)c1[nH]c(C)c(CCC(=O)N2CCN(c3ccccc3)CC2)c1C, CC(C)Cn1c(=O)c2ccccc2n2c(-c3cccc(Cl)c3)nnc12, CCOc1ccc(CNC(=O)Cn2cc3c(n2)-c2c(oc(C(=O)N4CCCC4)c2C)CC3)cc1, COc1ccc(CNC(=O)c2ccc3c(O)c(S(=O)(=O)c4ccccc4)c(=O)[nH]c3c2)cc1, COc1ccc(C(=O)Nc2ccc(-n3nncc3-c3ccccc3)cc2)cc1OC, COc1cccc(-c2n[nH]c3c2C(c2cccc(O)c2)N(C)C3=O)c1 (centres undefined), CN1c2ccc(Cl)cc2-c2nc(SCC(=O)Nc3cc(F)ccc3F)ncc2S1(=O)=O, C=CCNC(=O)c1ccc2nc(-c3ccco3)c(-c3ccco3)nc2c1, COC(=O)c1cc(NC(=O)CCS(=O)(=O)c2cc(Br)cc3c2N(C(=O)C2CC2)CC3)cc(C(=O)OC)c1, O=C1CN(Cc2ccccc2)S(=O)(=O)c2ccccc21, Cc1ccc(NC(=O)C2CCN(S(=O)(=O)c3cc(-c4noc(C)n4)ccc3C)CC2)c(C)c1, COc1ccc(C2Nc3ccc(NC(=O)COC(C)=O)cc3C(=O)N2Cc2ccccc2)cc1COc1ccc(NC(C)=O)cc1 (centres undefined), Cc1cc2nn(-c3ccc(Cl)cc3)nc2cc1NC(=O)C(C)C, CC(=O)Nc1ccc(S(=O)(=O)N2CCCC2C(=O)O)cc1 (centres undefined), Cc1noc(C)c1S(=O)(=O)Nc1ccc(C(=O)N2CCN(c3ccc(F)cc3)CC2)cc1, CC/C=C/C(=O)N1CC2(CC(c3cccc(NC(=O)CC)c3)=NO2)C[C@H]1C(N)=O (some centres undefined), COc1ccc(OC)c(-n2nnc(-c3nc(-c4cc(OC)c(OC)c(OC)c4)no3)c2C)c1, CN(C)c1ccc(C(CC(=O)O)C(=O)O)cc1 (centres undefined), CC(C)OC(=O)c1cc(NC(=O)C2C3CCC(O3)C2C(=O)O)cc(C(=O)OC(C)C)c1 (centres undefined), COC(=O)c1ccc(OC)c(Cn2c(=O)n(Cc3ccccc3)c(=O)c3c2c2cc(OC)ccc2n3C)c1, Cc1cc(C)cc(NC(=O)c2cnc3sc(N4CCCC4)nn3c2=O)c1, Cc1ccc(CCNC(=O)c2nnc(Cc3cccc(F)c3)o2)cc1, COC(=O)c1ccccc1NC(=O)C(Cc1ccccc1)N1Cc2ccccc2C1=O (centres undefined), CCOc1ccc(N2CC(C)Cn3c2nc2c3c(=O)n(Cc3c(F)cccc3Cl)c(=O)n2C)cc1 (centres undefined), CCCNC(=O)C1CCC(Cn2c(=O)c3sccc3n(Cc3ccccc3F)c2=O)CC1 (centres undefined), COc1ccc(S(=O)(=O)NCC(c2ccc(N(C)C)cc2)N2CCCC2)cc1 (centres undefined), Cc1cccc(N2CCN(C(=O)Cn3ncc4c5ccccc5n(C)c4c3=O)CC2C)c1 (centres undefined), CCOC(=O)c1cc(-c2ccc(OC)c(S(=O)(=O)Nc3ccc(OC)cc3OC)c2)on1, COc1ccc(Cn2c(=O)sc3ccccc32)cc1OC

From PubChem BioAssay AID540317 (National Center for Advancing Translational Sciences (NCATS), 2011)
